# Shown are actives, neighbours in structure and some others; about 6.5% of the full set was active somewhere.
# Spn DPM-DC inh: blocks S. pneumoniae diphosphomevalonate decarboxylase. AID 556. purified DPM-DC, PK/LDH coupled NADH fluorescence. calls only at 10 µM. hit rate 0.49% among 65,000;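 active means the 320 compounds with the highest percent inhibition in the single-dose primary screen, excluding strongly autofluorescent ones, cut at about 32% in these data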;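 further: kinetic rate of NADH fluorescence loss reporting ADP formed by the decarboxylase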
# NADH coupling: blocks coupling enzymes of NAD/NADH assays; coupled PK/LDH NADH assays, four targets; IC50, µM (series often up to 10 µM), for the others: at the top dose inhibition; hit rate 0.02% among 65,000;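 active means single-dose screening hits from any of four coupled enzyme assays that gave an IC50 when retested across doses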;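 further: the DPM-DC format reads NADH fluorescence rather than 340 nm absorbance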
# Spn PMK inh: blocks S. pneumoniae phosphomevalonate kinase | purified PMK, PK/LDH-coupled NADH absorbance 340 nm | inhibition, % at 10 µM | hit rate 0.49% among 65,000 | AID 539;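 active means top-ranked compounds by inhibition in the single 10 µM screen, taking a fixed number of the strongest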;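 further: 0% = full reaction with DMSO carrier and 100% = background rate without enzyme reaction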
# Fluor 339 460: intrinsic fluorescence of library compounds, ex339/em460 – biochemical, MLSMR library, data from DPM-DC assay, artefact control, profiling panel; compound autofluorescence, ex339/em460 nm, NADH buffer; active compounds read high; 1 = no-compound wells, NADH background; hit rate 5.5% among 65,000; AID 709; fluorescence fold increase at 10 µM;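 active means at 10 µM, mean starting fluorescence two-fold or more over control wells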;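 further: signal is the first read of a kinetic run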
# A340 absorber: compounds absorbing at 340 nm | compound absorbance at 340 nm, fold over control | fold change at 10 µM | 65,000 tested, under 10 active;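 active means at 10 µM dose, initial 340 nm absorbance at least 2 fold that of control wells; inactive means change under 2 fold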;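 further: initial absorbance extrapolated from kinetic A340 decline of NADH oxidation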
# MK inhibit: inhibitors of Streptococcus pneumoniae mevalonate kinase | purified MK, PK/LDH-coupled NADH absorbance 340 nm | inhibition, % at 10 µM | hit rate 0.48% among 65,000;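 active means ranked among the strongest by inhibition in the single 10 µM screen, a fixed top-ranked set picked for dose follow-up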
# Numbers without * were called inactive; i = inactive; . = no result given; + = active, no number.
SMILES,Spn DPM-DC inh,NADH coupling,Spn PMK inh,Fluor 339 460,A340 absorber,MK inhibit
Cc1ccccc1-n1c(SCc2cc(=O)n3ccccc3n2)nc2[nH]ncc2c1=O,i,4.0%,9.0,2.22*,1.1,3.0
CCOC(=O)c1ccc(NS(=O)(=O)c2cccc3nsnc23)cc1,i,2.0%,9.0,1.07,1.03,3.0
Cc1ccc(-c2nc3cc(NC(=O)C(C)C)ccc3o2)cc1C,.,3.0%,12.0,3*,1.01,4.0
C/C(NCc1cccnc1)=C(\C#N)C(=O)NCc1ccccc1,i,7.0%,11.0,1.11,1,10.0
CN(C)S(=O)(=O)Nc1ccccc1C(N)=O,.,3.0%,2.0,2.92*,0.99,2.0
CCn1cc(C(=O)Nn2cnnc2)c(=O)c2ccc(C)nc21,i,6.0%,13.0,0.92,1.05,0.0
COc1cc2c(cc1OC)/C(=C/C(=O)N1CCOCC1)NC(C)(C)C2,+,13.0%,1.0,2.47*,1.04,6.0
COc1ccc(NC(C)=O)cc1NC(=O)CSc1nc2ncccc2[nH]1,i,6.0%,9.0,1.09,1.01,10.0
N#Cc1nc(-c2ccc(F)cc2)oc1NCCN1CCOCC1,.,6.0%,3.0,2.14*,1.05,9.0
COC(=O)CCSCC(=O)Nc1nnc(C)s1,i,2.0%,1.0,0.96,1.03,4.0
Cc1cccn2c(=O)c3cc(C(=O)N4CCN(C(=O)c5ccco5)CC4)n(C)c3nc12,.,4.0%,7.0,4.95*,1.12,0.0
C=CCc1c(C)nn(CC(=O)O)c1-c1ccccc1,i,3.0%,2.0,1.02,1.02,8.0
COc1ccc(CCCNC(=O)CC#N)cc1OC,i,5.0%,5.0,1.13,1.04,3.0
CCc1ccc(OCc2nnc(SCC(=O)NCc3ccco3)o2)cc1,i,9.0%,26.0*,0.99,1,0.0
COC(=O)CNc1nc(-c2ccccc2F)nc2ccccc12,i,10.0%,28.0*,1.11,0.92,2.0
CCc1nc(NC(C)C)c2oc3ccccc3c2n1,i,5.0%,0.0,1.09,1.04,15.0
Cc1ccc(-c2nc(C#N)c(NCCN3CCCCC3)o2)cc1,.,5.0%,6.0,2.09*,1.1,4.0
c1cc(-c2nc3cc(Oc4ccc5oc(-c6ccncc6)nc5c4)ccc3o2)ccn1,i,4.0%,4.0,2.58*,1.03,7.0
O=C(CSc1nnc2scc(-c3ccccc3)n12)NCC1CCCO1 (stereo not given),i,2.0%,2.0,1.14,1.07,3.0
O=C(c1ccccc1F)N1CCC(N2CCCCCC2)CC1,i,10.0%,0.0,1.07,1.05,31.0
CS(=O)CSc1nc2c(cc1C#N)CCCC2 (stereo not given),i,5.0%,9.0,1.11,0.97,5.0
CCOC(=O)C1CCN(Cc2ccc(C(=O)OC)cc2)CC1,i,6.0%,8.0,1.01,1.02,60.0*
CN(C(=O)C1CCOC1)c1nnc(C2CCOC2)s1 (stereo not given),i,9.0%,27.0*,1.08,1,1.0
COCCNC(=O)C(c1ccc(C)o1)N(C(=O)c1snc(C(N)=O)c1N)c1ccc(C)c(C)c1 (stereo not given),i,7.0%,8.0,1.58,1.04,2.0
O=C(O)COc1ccccc1C1C2C(=O)N(c3ccc(F)cc3)C(=O)C2ON1c1ccccc1 (stereo not given),i,5.0%,15.0,1.05,1.06,0.0
SMILES,Spn DPM-DC inh,NADH coupling,Spn PMK inh,Fluor 339 460,A340 absorber,MK inhibit
COc1cc2c(cc1OC)CN(C(=O)CSc1nnc3scc(-c4ccccc4)n13)CC2,+,6.0%,6.0,1.13,0.98,5.0
CCOc1ccc(C(=O)Nc2cc(=O)n(C)c(=O)n2C)cc1,i,7.0%,14.0,1.09,1.08,6.0
CCn1c(=O)c(C(=O)Nc2nc3ccccc3[nH]2)c(O)c2ccccc21,i,13.0%,15.0,2.42*,1.05,5.0
c1nc(NCC2CCCO2)c2[nH]cnc2n1 (stereo not given),i,6.0%,13.0,1.05,0.99,6.0
CCN(C(=O)CCc1nc(-c2ccccc2F)no1)c1cc(OC)ccc1OC,i,10.0%,14.0,1.03,1.01,0.0
COc1ccc(S(=O)(=O)N(C)CC(=O)NCc2cccnc2)cc1C,i,6.0%,12.0,1.06,1.02,7.0
O=C1C(C=NCCCN2CCCC2=O)=C(O)c2ccccc21,i,7.0%,12.0,1.07,1.12,.
COc1cc(C(=O)N2CCN(Cc3ccccc3C(F)(F)F)CC2)cc(OC)c1OC,i,15.0%,0.0,1.06,1.05,45.0*
COC(=O)c1[nH]c2ccc(F)cc2c1NC(=O)CCN1CCN(Cc2ccc3c(c2)OCO3)CC1,i,6.0%,5.0,2*,1.08,7.0
CN(C(=O)C1CCOC1)c1nnc(-c2cnccn2)s1 (stereo not given),i,9.0%,14.0,1.33,1.03,0.0
N#Cc1c(N)nc2c(c1-c1ccncc1)CCCC2,i,10.0%,9.0,3.16*,1.06,3.0
COc1cc(-c2nnc(-c3cccs3)o2)cc(OC)c1OC,i,13.0%,14.0,2.51*,1.03,0.0
Cc1[nH]nc2nc3c(c(OC(=O)c4ccccc4)c12)c(=O)n(C)c(=O)n3C,i,3.0%,7.0,1.1,1.08,3.0
COCCN(CC(=O)NCc1ccccc1)C(=O)CCC(=O)Nc1ccccn1,i,5.0%,15.0,0.98,0.97,8.0
COc1nc(-c2ccccc2)ccc1-c1noc(-c2ccc(F)cc2)n1,.,13.0%,17.0,3.84*,1.07,9.0
COC(=O)c1[nH]c2ccc(C)cc2c1NC(=O)C1=COCCO1,i,15.0%,14.0,1.7,1.05,11.0
Cc1cc(C)n2cc(CSc3nc4cc(Cl)ccc4o3)nc2n1,i,1.0%,4.0,2.08*,1.04,0.0
COc1ccccc1COCC(O)CNCC1(N2CCCCC2)CCCCC1 (stereo not given),i,19.0%,16.0,1.12,1.06,41.0*
CCN1CCN(c2oc(-c3ccc(OC)cc3)nc2C#N)CC1,.,1.0%,0.0,3.8*,1.12,2.0
O=S1(=O)c2cccc3cccc(c23)N1Cc1nnc(-c2ccccc2Br)o1,i,5.0%,6.0,1.72,1,8.0
COc1ccccc1N1CCN(Cc2ccc(OC)c(OC)c2OC)CC1,i,16.0%,0.0,1.09,1.07,47.0*
CCC(=O)Nc1cc(NC(=O)CSc2nnc(C(C)C)n2CC)ccc1C,i,8.0%,15.0,1.1,0.98,9.0
COC(=O)c1[nH]c2ccc(C)cc2c1NC(=O)CN1CCc2cc(OC)c(OC)cc2C1,i,14.0%,15.0,2.18*,1.03,10.0
O=C1C2C3CCCC3=C3CCCC3C2C(=O)N1c1ccccc1 (stereo not given),i,4.0%,3.0,1.08,1,8.0
